Results reported in the supplement of paper PMC12645437, “Orthogonal IMiD-Degron Pairs Induce Selective Protein Degradation in Cells” (ACS Chemical Biology, 2025).
Over roughly 8,300 sequences, “log2 fold change of degron read counts, EGFP-low vs EGFP+ sorted cells (limma voom), compound-induced degradation” has its median near -1.1; the highest 2% begin near 3.2. For the sample, the highest values were picked, then their nearest neighbours and some sequences at random.

B1: 46L_47W_49P_50I_52G_53F_54I_55C_67L_, Q9UKT9 (peptide)
chain: LWCPICGFICTQKGNLLRHIKL
B2: 46F_47N_49E_50Q_52G_53A_54Q_55F_67L_, Q9UKT9 (peptide)
chain: FNCEQCGAQFTQKGNLLRHIKL
B3: 46L_47T_49N_50Q_52G_53F_54M_55C_67L_, Q9UKT9 (peptide)
chain: LTCNQCGFMCTQKGNLLRHIKL
B4: 46F_47F_49N_50Q_52G_53A_54K_55F_67L_, Q9UKT9 (peptide)
chain: FFCNQCGAKFTQKGNLLRHIKL
B5: 46F_47D_49N_50V_52G_53A_54P_55F_67L_, Q9UKT9 (peptide)
chain: FDCNVCGAPFTQKGNLLRHIKL
B6: 46L_47V_49E_50I_52G_53F_54R_55C_67L_, Q9UKT9 (peptide)
chain: LVCEICGFRCTQKGNLLRHIKL
B7: 46L_47W_49E_50I_52G_53F_54R_55C_67L_, Q9UKT9 (peptide)
chain: LWCEICGFRCTQKGNLLRHIKL
B8: 46L_47C_49E_50I_52G_53F_54R_55C_67L_, Q9UKT9 (peptide)
chain: LCCEICGFRCTQKGNLLRHIKL
B9: 46L_47T_49E_50I_52G_53F_54R_55C_67L_, Q9UKT9 (peptide)
chain: LTCEICGFRCTQKGNLLRHIKL
B10: 46L_47H_49E_50I_52G_53F_54R_55C_67L_, Q9UKT9 (peptide)
chain: LHCEICGFRCTQKGNLLRHIKL
B11: 46L_47S_49E_50I_52G_53F_54R_55C_67L_, Q9UKT9 (peptide)
chain: LSCEICGFRCTQKGNLLRHIKL
B12: 46L_47G_49E_50I_52G_53F_54R_55C_67L_, Q9UKT9 (peptide)
chain: LGCEICGFRCTQKGNLLRHIKL
B13: 46L_47A_49E_50I_52G_53F_54R_55C_67L_, Q9UKT9 (peptide)
chain: LACEICGFRCTQKGNLLRHIKL
B14: 46L_47N_49E_50I_52G_53F_54R_55C_67L_, Q9UKT9 (peptide)
chain: LNCEICGFRCTQKGNLLRHIKL
B15: 46L_47Y_49E_50I_52G_53F_54R_55C_67L_, Q9UKT9 (peptide)
chain: LYCEICGFRCTQKGNLLRHIKL
B16: 46L_47M_49E_50I_52G_53F_54R_55C_67L_, Q9UKT9 (peptide)
chain: LMCEICGFRCTQKGNLLRHIKL
B17: 46L_47D_49E_50I_52G_53F_54R_55C_67L_, Q9UKT9 (peptide)
chain: LDCEICGFRCTQKGNLLRHIKL
B18: 46F_47Q_49N_50Q_52G_53R_54E_55F_67L_, Q9UKT9 (peptide)
chain: FQCNQCGREFTQKGNLLRHIKL
B19: 46F_47D_49E_50Q_52G_53A_54C_55F_67L_, Q9UKT9 (peptide)
chain: FDCEQCGACFTQKGNLLRHIKL
B20: 46F_47G_49D_50I_52G_53A_54A_55F_67L_, Q9UKT9 (peptide)
chain: FGCDICGAAFTQKGNLLRHIKL
B21: 46L_47L_49P_50I_52G_53F_54P_55C_67L_, Q9UKT9 (peptide)
chain: LLCPICGFPCTQKGNLLRHIKL
B22: 46F_47D_49N_50Q_52G_53A_54T_55F_67L_, Q9UKT9 (peptide)
chain: FDCNQCGATFTQKGNLLRHIKL
B23: 46F_47W_49P_50I_52G_53H_54R_55F_67L_, Q9UKT9 (peptide)
chain: FWCPICGHRFTQKGNLLRHIKL
B24: 46L_47A_49N_50Q_52G_53F_54F_55C_67L_, Q9UKT9 (peptide)
chain: LACNQCGFFCTQKGNLLRHIKL
B25: 46F_47H_49E_50I_52G_53R_54P_55F_67L_, Q9UKT9 (peptide)
chain: FHCEICGRPFTQKGNLLRHIKL
B26: 46F_47T_49S_50V_52G_53H_54S_55F_67L_, Q9UKT9 (peptide)
chain: FTCSVCGHSFTQKGNLLRHIKL
B27: 46F_47Y_49E_50V_52G_53A_54D_55F_67L_, Q9UKT9 (peptide)
chain: FYCEVCGADFTQKGNLLRHIKL
B28: 46F_47Y_49E_50V_52G_53A_54R_55F_67L_, Q9UKT9 (peptide)
chain: FYCEVCGARFTQKGNLLRHIKL
B29: 46F_47F_49E_50V_52G_53A_54L_55F_67L_, Q9UKT9 (peptide)
chain: FFCEVCGALFTQKGNLLRHIKL
B30: 46F_47Y_49E_50V_52G_53A_54L_55F_67L_, Q9UKT9 (peptide)
chain: FYCEVCGALFTQKGNLLRHIKL
B31: 46F_47C_49E_50V_52G_53A_54R_55F_67L_, Q9UKT9 (peptide)
chain: FCCEVCGARFTQKGNLLRHIKL
B32: 46F_47F_49E_50V_52G_53A_54R_55F_67L_, Q9UKT9 (peptide)
chain: FFCEVCGARFTQKGNLLRHIKL
B33: 46F_47D_49E_50V_52G_53A_54R_55F_67L_, Q9UKT9 (peptide)
chain: FDCEVCGARFTQKGNLLRHIKL
B34: 46F_47W_49E_50V_52G_53A_54L_55F_67L_, Q9UKT9 (peptide)
chain: FWCEVCGALFTQKGNLLRHIKL
B35: 46F_47W_49E_50V_52G_53A_54D_55F_67L_, Q9UKT9 (peptide)
chain: FWCEVCGADFTQKGNLLRHIKL
B36: 46F_47E_49E_50V_52G_53A_54R_55F_67L_, Q9UKT9 (peptide)
chain: FECEVCGARFTQKGNLLRHIKL
B37: 46F_47I_49E_50V_52G_53A_54R_55F_67L_, Q9UKT9 (peptide)
chain: FICEVCGARFTQKGNLLRHIKL
B38: 46F_47W_49E_50V_52G_53A_54R_55F_67L_, Q9UKT9 (peptide)
chain: FWCEVCGARFTQKGNLLRHIKL

Molecular target: T1, CRBN, Q96SW2
T1 chain: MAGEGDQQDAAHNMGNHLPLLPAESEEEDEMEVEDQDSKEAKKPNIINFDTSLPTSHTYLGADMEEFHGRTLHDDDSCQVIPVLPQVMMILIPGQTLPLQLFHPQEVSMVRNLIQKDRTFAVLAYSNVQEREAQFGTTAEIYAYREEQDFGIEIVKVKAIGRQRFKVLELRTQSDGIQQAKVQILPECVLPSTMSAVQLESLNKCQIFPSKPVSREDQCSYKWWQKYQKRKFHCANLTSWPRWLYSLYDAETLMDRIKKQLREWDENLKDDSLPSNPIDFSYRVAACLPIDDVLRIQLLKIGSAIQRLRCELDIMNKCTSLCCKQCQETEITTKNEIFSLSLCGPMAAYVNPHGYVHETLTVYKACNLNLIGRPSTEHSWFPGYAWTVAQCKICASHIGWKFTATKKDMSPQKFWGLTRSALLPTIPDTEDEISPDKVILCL
Experiment: log2 fold change of degron read counts, EGFP-low vs EGFP+ sorted cells (limma voom), compound-induced degradation; higher = more compound-induced degradation of the degron-EGFP fusion; degrons are variants of IKZF1/3 zinc finger 2; compound dose not given here
Conditions: Jurkat, 18 h

[1] = compound: compound 19 (5-tert-butyl-thalidomide)
[2] = compound: compound 22 (5-morpholino-thalidomide)
[3] = compound: compound 33 (diphenyl IMiD analogue)
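Also: pooled lentiviral library of zinc finger degron-EGFP fusions in mCherry-positive Jurkat cells, FACS-sorted after compound exposure, with degron abundance counted by next-generation sequencing.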

Sequence	log2 fold change of degron read counts [1]	log2 fold change of degron read counts [2]	log2 fold change of degron read counts [3]	log2 fold change of degron read counts (compound: thalidomide)
B1	2.27	2.7	2.35	1.24
B2	-1.51	-2.31	-2.13	-2.22
B3	-2.05	-1.99	-2.04	-1.23
B4	-0.805	-0.929	-1.59	-1.91
B5	-1.08	-1.02	-1.22	-0.873
B6	2.5	2.55	1.39	3.28
B7	3.39	3.5	2.48	1.8
B8	2.36	2.33	1.37	2.65
B9	1.66	2.1	1.15	2.73
B10	2.71	2.4	1.3	1.88
B11	2.82	2.76	0.517	1.83
B12	2.14	1.52	-0.383	0.468
B13	3.5	2.79	0.159	1.41
B14	1.31	0.0636	-0.877	0.378
B15	3.55	3.9	2.17	1.9
B16	0.992	0.81	2.15	2.41
B17	0.949	-0.499	-0.616	0.426
B18	-3.47	-3.04	-3.68	-2.95
B19	-1.94	-2.86	-2.08	-2.3

Sequence	log2 fold change of degron read counts [1]	log2 fold change of degron read counts [2]	log2 fold change of degron read counts [3]	log2 fold change of degron read counts (compound: thalidomide)
B20	1.51	0.584	0.961	-0.234
B21	-0.669	1.1	1.61	2.14
B22	-2.56	-3.15	-3.02	-2.62
B23	-0.606	0.31	-0.595	-0.478
B24	-0.913	-1.22	-1.37	-0.847
B25	1.69	0.386	0.306	-0.468
B26	-2.98	-3.17	-2.89	-2.9
B27	0.695	1.02	0.125	-1.36
B28	3.84	3.8	2.26	1.95
B29	2.55	2.63	1.79	0.407
B30	3.18	3.03	2.24	0.431
B31	3.05	3.02	1.45	2.9
B32	3.78	3.71	1.69	2.19
B33	3.09	1.52	0.571	2.08
B34	2.17	2.69	1.86	-0.0715
B35	-0.303	0.852	-0.582	-1.26
B36	1.13	-0.689	1.27	3.29
B37	0.108	2.04	1.51	2.6
B38	3.36	3.82	1.63	1.59
